# Assay results published in PubChem BioAssay (NCATS).
# Results filed as inconclusive are left out. A number with no mark means an inactive call. Calls follow the shape of the dose curve; as a rule, active = well fitted curve in the direction sought with a large enough effect; inconclusive = small, poorly fitted or top-dose-only effect, or another doubt; inactive = no such curve, though single readings can be large or run the other way.
# Assay: qHTS Assay for Identifying Gametocytocidal Compounds (AID 743244);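 also: actives lower the fluorescent signal which means gametocytes are killed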
# Conditions: P. falciparum 3D7 stage III-V gametocytes, alamarBlue, 72 h; max response: hits give low values
# Procedure, shortened: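 Using 20,000 stage III–V 3D7 gametocytes per well, compounds were incubated 72 h under 37 °C/5% CO2. Viability was then assessed by 24 h alamarBlue reduction, measured fluorometrically at 525/598 nm.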
# % is scaled to controls: 0 for no effect and ±100 for the full control effect.
row,Compound,max response [%]
1,COc1ccc(/C=C/C(=O)OCCC(C)C)cc1,3.66
2,CC(C)C[C@@H](NC(=O)[C@@H](O)[C@H](N)Cc1ccccc1)C(=O)O,1.84
3,COc1ccc(C(=O)CCC(=O)O)c2ccccc12,-11.7
4,O=C1c2ccccc2C(=O)C1c1ccc(Cl)cc1,13.7
5,CCN(CC)C(=O)c1cccnc1,-8.37
6,CSCCC(N)C(=O)O (stereo not drawn),-5.15
7,CO[C@H]1C[C@@H]2CC[C@@H](C)[C@@](O)(O2)C(=O)C(=O)N2CCCC[C@H]2C(=O)O[C@H]([C@H](C)C[C@@H]2CC[C@@H](OC(=O)C(C)(CO)CO)[C@H](OC)C2)CC(=O)[C@H](C)/C=C(\C)[C@@H](O)[C@@H](OC)C(=O)[C@H](C)C[C@H](C)/C=C/C=C/C=C/1C,-3.38
8,NC(=O)[C@@H]1CCCN1C(=O)[C@H](Cc1cnc[nH]1)NC(=O)[C@@H]1CCC(=O)N1,7.17
9,CC(=O)Nc1c(I)c(C(=O)O)c(I)c(N(C)C(C)=O)c1I,-0.708
10,CC(CNC(=O)c1cccnc1)NC(=O)c1cccnc1 (stereo not drawn),-8.6
11,CC1C(=O)CC2C3(C)CCC2(C(C)C(=O)O)C(=O)C13 (stereo not drawn),-7.97
12,Cc1cccc(C)c1NC(=O)NC1=CCCN1C,-1.59
13,OC[C@H]1OC([S-])[C@H](O)[C@@H](O)[C@@H]1O.[Au+] (stereo partly drawn),-13.3
14,O=C1NCCN1c1ncc([N+](=O)[O-])s1,-6.09
15,CC/C=C\C/C=C\C/C=C\C/C=C\C/C=C\CCCC(=O)O,-4.05
16,C[C@@H]1C/C=C/C=C/C=C/C=C/[C@H](O[C@@H]2O[C@H](C)[C@@H](O)[C@H](N)[C@@H]2O)C[C@@H]2O[C@](O)(C[C@@H](O)C[C@H]3O[C@@H]3/C=C/C(=O)O1)C[C@H](O)[C@H]2C(=O)O,15.6
17,NCCCC[C@H](N)C(=O)O,5.86
18,CN1c2c(nc(N)[nH]c2=O)NCC1CNc1ccc(C(=O)NC(CCC(=O)O)C(=O)O)cc1 (stereo not drawn),15.5
19,COc1cc(C)c(/C=C/C(C)=C/C=C/C(C)=C/C(=O)O)c(C)c1C,1.95

row,Compound,max response [%]
1,CCN(CC)CCC(=O)N1c2ccccc2Sc2ccc(C(F)(F)F)cc21,-16
2,CCCc1ccc(C(=O)O)cc1,0.792
3,CC(=O)[O][Al][O]C(C)=O,-11.1
4,CC(CCc1ccc(O)cc1)NCC(O)c1ccc(O)cc1 (stereo not drawn),16.5
5,CC/C(=C(/CC)c1ccc(OP(=O)(O)O)cc1)c1ccc(OP(=O)(O)O)cc1,-1.73
6,C=CC[N@@+]12CC[C@@]34c5ccccc5N5/C=C6/[C@H]7C[C@H]8[C@@]9(CC[N@@+]8(CC=C)C/C7=C/CO)c7ccccc7N(/C=C(/[C@@H](C[C@@H]31)/C(=C\CO)C2)[C@H]54)[C@@H]69,4.55
7,CN1CCc2c(c3ccccc3n2Cc2ccccc2)C1,9.99
8,O=C(O)Cc1nn(Cc2ccc(Br)cc2F)c(=O)c2ccccc12,-4.01
9,CC1(C)S[C@@H]2[C@H](N3C(=O)C(c4ccccc4)NC3(C)C)C(=O)N2[C@H]1C(=O)O (stereo partly drawn),5.31
10,Nc1ncnc2c1ncn2CCOCP(=O)(O)O,-0.768
11,CC[C@H](C)[C@@H]1NC(=O)[C@H](Cc2ccc(O)cc2)NC(=O)[C@@H](N)CSSC[C@@H](C(=O)N2CCC[C@H]2C(=O)N[C@@H](CC(C)C)C(=O)NCC(N)=O)NC(=O)[C@H](CC(N)=O)NC(=O)[C@H](CCC(N)=O)NC1=O,0.419
12,CCOC(=O)Cc1ccc(-c2ccccc2)cc1,-12.4
13,[O]=[Bi][O][Bi]=[O],11.3
14,O=[N+]([O-])O[C@@H]1CO[C@H]2[C@@H]1OC[C@@H]2O,5.11
15,C=CCCCCCCCCC(=O)OC,16.7
16,COc1cc(S(C)=O)ccc1-c1nc2ncccc2[nH]1 (stereo not drawn),11.9
17,CC(=O)[C@@]1(O)CC[C@H]2[C@@H]3C=C(Cl)C4=CC(=O)[C@@H]5C[C@@H]5[C@]4(C)[C@H]3CC[C@@]21C,3.29
18,CCCCCCCCCCCCCCCCCC[N+](C)(C)CCC[Si](OC)(OC)OC,-8.48
19,NC(=O)c1ccc[n+]([C@@H]2O[C@H](COP(=O)([O-])OP(=O)(O)OC[C@H]3O[C@@H](n4cnc5c(N)ncnc54)[C@H](O)[C@@H]3O)[C@@H](O)[C@H]2O)c1,2.6
